Measured values reported in PubChem BioAssay (EPA / NIEHS).
Records with an inconclusive call do not appear. Active and inactive are the calls of the source. How the source made its calls, unless noted: active means hit-call score of the fitted dose curve at least 0.9, where 1 is the maximum; inactive means score below 0.9.

Experiments:
[1] = molecular target: X-box-binding protein 1 (Homo sapiens) (UniProt P17861); experiment: ATG_Xbp1_CIS: Attagene CIS-FACTORIAL HepG2 Assay for human X-box Binding Protein 1 (XBP1) (AID 2282972); details: HepG2 XBP1 cis-element reporter, Attagene multiplex; actives raise or lower the signal
Sequence of X-box-binding protein 1 (Homo sapiens) (P17861 whole entry, looked up, the tested form may be a part): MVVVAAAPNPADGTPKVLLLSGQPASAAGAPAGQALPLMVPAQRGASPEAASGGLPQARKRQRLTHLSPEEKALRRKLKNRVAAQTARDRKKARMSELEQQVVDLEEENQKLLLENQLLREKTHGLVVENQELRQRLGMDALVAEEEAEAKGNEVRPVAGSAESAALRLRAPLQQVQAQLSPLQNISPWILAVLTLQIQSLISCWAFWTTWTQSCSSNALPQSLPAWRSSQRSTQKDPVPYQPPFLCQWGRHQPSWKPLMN
Summary of the method: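 Read-out: fluorescent reporter mRNA fragments resolved by capillary electrophoresis after RT-PCR. Human HepG2 liver cells carried transfected cis-promoter reporter units and were exposed to chemicals for 24 hours. Gain or loss of signal fitted relative to DMSO baseline.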

[2] = ATG_GAL4_TRANS: Attagene TRANS-FACTORIAL HepG2 Assay for GAL4 (Internal Marker) (AID 2282976; active means hit-call score of the fitted dose curve at least 0.9, where 1 is the maximum); details: HepG2 Attagene TRANS GAL4 internal marker reporter
Summary of the method: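 Background-control readout: GAL4-UAS reporter transcript in transiently transfected HepG2 cells after 24 h compound exposure. Measured by RT-PCR, 6-FAM primer extension, HpaI digest and capillary electrophoresis; gain-of-signal fit versus DMSO.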

[3] = molecular target: Glucocorticoid receptor (Homo sapiens) (UniProt P04150); experiment: ATG_GR_TRANS: Attagene TRANS-FACTORIAL HepG2 Assay for human Glucocorticoid Receptor (GR) (AID 2282978; active means hit-call score of the fitted dose curve at least 0.9, where 1 is the maximum;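 further: activators score as hits since higher reporter transcript over DMSO is fitted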); details: HepG2 Attagene TRANS GR reporter, mRNA transcription
Sequence of Glucocorticoid receptor (Homo sapiens) (P04150 whole entry, looked up, the tested form may be a part): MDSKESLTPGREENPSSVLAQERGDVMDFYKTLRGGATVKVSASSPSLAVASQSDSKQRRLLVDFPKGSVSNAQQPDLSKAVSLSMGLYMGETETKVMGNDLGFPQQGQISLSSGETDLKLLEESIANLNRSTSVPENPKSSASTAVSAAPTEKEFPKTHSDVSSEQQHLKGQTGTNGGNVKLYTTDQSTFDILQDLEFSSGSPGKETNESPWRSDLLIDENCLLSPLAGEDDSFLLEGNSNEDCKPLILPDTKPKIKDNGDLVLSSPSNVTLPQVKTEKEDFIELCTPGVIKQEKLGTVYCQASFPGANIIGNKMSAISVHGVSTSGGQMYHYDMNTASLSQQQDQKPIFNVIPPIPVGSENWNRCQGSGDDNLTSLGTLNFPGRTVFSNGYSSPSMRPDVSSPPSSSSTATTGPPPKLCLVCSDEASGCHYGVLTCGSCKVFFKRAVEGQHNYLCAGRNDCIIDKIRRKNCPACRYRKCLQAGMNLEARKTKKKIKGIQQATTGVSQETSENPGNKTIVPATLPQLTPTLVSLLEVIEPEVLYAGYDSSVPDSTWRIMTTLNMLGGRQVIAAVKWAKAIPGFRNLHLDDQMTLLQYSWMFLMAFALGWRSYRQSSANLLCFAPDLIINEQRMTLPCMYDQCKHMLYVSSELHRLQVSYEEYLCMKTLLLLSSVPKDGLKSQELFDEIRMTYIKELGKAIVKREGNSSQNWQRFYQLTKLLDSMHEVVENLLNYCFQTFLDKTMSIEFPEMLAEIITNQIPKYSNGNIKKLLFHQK
Summary of the method: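 In this trans-factorial format, exogenous NR-GAL4 chimeric proteins in transfected HepG2 cells regulate GAL4-UAS reporter transcription. After 24 h treatment, reporter mRNA induction relative to DMSO is read by RT-PCR and capillary electrophoresis.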

[4] = molecular target: Oxysterols receptor LXR-beta (Homo sapiens) (UniProt P55055); experiment: ATG_LXRb_TRANS: Attagene TRANS-FACTORIAL HepG2 Assay for human Liver X Receptor beta (LXRb) (AID 2282981; active means hit-call score of the fitted dose curve at least 0.9, where 1 is the maximum); details: HepG2 Attagene TRANS GAL4-LXRb reporter, mRNA
Sequence of Oxysterols receptor LXR-beta (Homo sapiens) (P55055 whole entry, looked up, the tested form may be a part): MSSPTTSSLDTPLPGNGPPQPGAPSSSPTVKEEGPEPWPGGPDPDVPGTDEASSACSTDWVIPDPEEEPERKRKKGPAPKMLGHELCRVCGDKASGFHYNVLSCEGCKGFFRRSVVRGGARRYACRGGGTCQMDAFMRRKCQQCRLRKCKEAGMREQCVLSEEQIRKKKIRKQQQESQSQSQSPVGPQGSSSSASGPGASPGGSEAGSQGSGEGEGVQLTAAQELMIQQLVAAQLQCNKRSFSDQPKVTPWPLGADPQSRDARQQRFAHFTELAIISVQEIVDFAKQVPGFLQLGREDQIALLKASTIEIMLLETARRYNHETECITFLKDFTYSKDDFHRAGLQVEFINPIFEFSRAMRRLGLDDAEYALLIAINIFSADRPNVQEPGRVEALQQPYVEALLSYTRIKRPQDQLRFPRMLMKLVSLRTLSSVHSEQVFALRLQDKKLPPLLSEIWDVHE
Summary of the method: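 Readout: fluorescent reporter mRNA fragments resolved by capillary electrophoresis after RT-PCR. System: transiently transfected human HepG2, exogenous LXRb-Gal4 chimera driving GAL4-UAS reporter, 24 h dosing. Activity fitted upward against DMSO baseline.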

[5] = molecular target: Hepatocyte nuclear factor 4-alpha (Homo sapiens) (UniProt P41235); experiment: ATG_HNF4a_TRANS: Attagene TRANS-FACTORIAL HepG2 Assay for human Hepatocyte Nuclear Factor 4 alpha (HNF4a) (AID 2282982; active means hit-call score of the fitted dose curve at least 0.9, where 1 is the maximum); details: HepG2 HNF4a transactivation reporter, mRNA readout
Sequence of Hepatocyte nuclear factor 4-alpha (Homo sapiens) (P41235 whole entry, looked up): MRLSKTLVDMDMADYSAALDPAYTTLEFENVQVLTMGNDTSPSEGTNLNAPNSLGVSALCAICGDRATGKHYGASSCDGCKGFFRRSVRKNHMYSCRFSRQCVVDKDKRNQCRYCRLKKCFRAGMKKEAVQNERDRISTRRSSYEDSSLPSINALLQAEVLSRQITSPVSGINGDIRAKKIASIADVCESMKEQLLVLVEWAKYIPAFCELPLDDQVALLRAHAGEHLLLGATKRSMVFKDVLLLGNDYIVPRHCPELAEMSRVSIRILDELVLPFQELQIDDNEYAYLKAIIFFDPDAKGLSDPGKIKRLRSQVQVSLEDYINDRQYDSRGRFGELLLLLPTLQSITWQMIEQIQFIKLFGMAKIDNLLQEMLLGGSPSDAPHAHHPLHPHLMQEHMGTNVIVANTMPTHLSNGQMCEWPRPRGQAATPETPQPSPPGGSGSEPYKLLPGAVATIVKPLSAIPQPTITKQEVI
Summary of the method: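 Transient MRTU transfection of HepG2, 24 h dosing. Readout: reporter mRNA via RT-PCR + capillary electrophoresis, fluorescence; activity fit upward relative to DMSO control.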

[6] = ATG_M_32_TRANS: Attagene TRANS-FACTORIAL HepG2 Assay for M32 Transcription Factor (Internal Marker) (AID 2282984; active means hit-call score of the fitted dose curve at least 0.9, where 1 is the maximum); details: HepG2 Attagene TRANS M32 internal marker reporter
Summary of the method: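 Read-out: fluorescent reporter cDNA fragments resolved by capillary electrophoresis after RT-PCR of total RNA. Transfected HepG2 cells were exposed to chemical for 24 h. Activity scored in the positive direction relative to DMSO.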

[7] = molecular target: Transcriptional activator Myb (Homo sapiens) (UniProt P10242); experiment: ATG_Myb_CIS: Attagene CIS-FACTORIAL HepG2 Assay for human Myeloblastosis (Myb) Proto-Oncogene Transcription Factor (AID 2282986); details: HepG2 Attagene CIS-FACTORIAL Myb reporter transcription; actives raise or lower the signal
Sequence of Transcriptional activator Myb (Homo sapiens) (P10242 whole entry, looked up): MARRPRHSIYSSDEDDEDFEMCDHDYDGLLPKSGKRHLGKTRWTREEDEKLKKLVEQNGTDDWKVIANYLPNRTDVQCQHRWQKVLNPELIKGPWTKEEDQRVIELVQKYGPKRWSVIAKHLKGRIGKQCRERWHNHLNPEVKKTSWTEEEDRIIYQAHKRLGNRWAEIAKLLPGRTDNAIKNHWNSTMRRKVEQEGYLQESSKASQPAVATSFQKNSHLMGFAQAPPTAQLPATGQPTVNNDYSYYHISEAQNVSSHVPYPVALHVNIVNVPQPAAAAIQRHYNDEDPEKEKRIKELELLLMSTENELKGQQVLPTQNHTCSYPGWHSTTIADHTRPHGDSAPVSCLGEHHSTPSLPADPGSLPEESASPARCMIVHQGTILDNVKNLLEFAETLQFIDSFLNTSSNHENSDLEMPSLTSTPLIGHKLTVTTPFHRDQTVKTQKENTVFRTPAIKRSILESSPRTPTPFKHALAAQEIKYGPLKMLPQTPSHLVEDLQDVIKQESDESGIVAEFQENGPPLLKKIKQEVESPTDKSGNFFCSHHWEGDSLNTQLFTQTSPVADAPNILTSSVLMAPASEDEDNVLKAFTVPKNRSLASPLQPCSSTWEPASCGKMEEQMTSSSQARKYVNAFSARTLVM
Summary of the method: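 Steps: transfect HepG2 with cis-regulated reporter units; dose with chemical for 24 h; isolate RNA, reverse-transcribe, PCR-amplify and FAM-label reporter sequences; digest with HpaI; resolve by capillary electrophoresis. Activity fitted in both directions relative to DMSO.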

[8] = molecular target: Nuclear respiratory factor 1 (Homo sapiens) (UniProt Q16656); experiment: ATG_NRF1_CIS: Attagene CIS-FACTORIAL HepG2 Assay for human Nuclear Respiratory Factor 1 (NRF1) Orphan Gene (AID 2282987); details: HepG2 NRF1 cis-element reporter, Attagene multiplex; actives raise or lower the signal
Sequence of Nuclear respiratory factor 1 (Homo sapiens) (Q16656 whole entry, looked up, the tested form may be a part): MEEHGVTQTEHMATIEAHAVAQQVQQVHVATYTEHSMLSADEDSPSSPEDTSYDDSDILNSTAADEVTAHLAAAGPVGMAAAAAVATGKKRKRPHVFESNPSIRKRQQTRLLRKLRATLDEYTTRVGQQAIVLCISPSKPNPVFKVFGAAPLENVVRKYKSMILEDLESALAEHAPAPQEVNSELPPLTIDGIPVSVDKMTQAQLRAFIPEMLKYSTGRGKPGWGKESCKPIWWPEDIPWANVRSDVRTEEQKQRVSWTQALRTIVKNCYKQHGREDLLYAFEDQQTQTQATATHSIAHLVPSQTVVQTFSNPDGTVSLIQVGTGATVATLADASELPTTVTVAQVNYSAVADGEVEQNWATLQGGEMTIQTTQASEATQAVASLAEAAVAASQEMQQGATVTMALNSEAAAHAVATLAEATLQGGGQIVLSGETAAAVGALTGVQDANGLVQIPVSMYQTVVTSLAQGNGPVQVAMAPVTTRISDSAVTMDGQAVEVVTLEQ
Summary of the method: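 Fluorescence intensity of labelled reporter cDNA fragments, resolved by capillary electrophoresis, served as readout for NRF1 cis-element activity. Transiently transfected HepG2 cells were dosed for 24 hours; activity in either direction was fitted against DMSO negative control.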

[9] = ATG_NFI_CIS: Attagene CIS-FACTORIAL HepG2 Assay for human Nuclear Factor I (NFI) (AID 2282989); details: HepG2 cis-regulatory reporter, NFI response element transcription; actives raise or lower the signal
Summary of the method: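 Cells: human liver HepG2, transiently transfected with promoter-regulated reporter transcription units. Exposure 24 h. Detection: fluorescent RT-PCR products separated by capillary electrophoresis, normalised to DMSO negative control.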

[10] = molecular target: Myc proto-oncogene protein (Homo sapiens) (UniProt P01106); experiment: ATG_Myc_CIS: Attagene CIS-FACTORIAL HepG2 Assay for human Myelocytomatosis (Myc) Proto-Oncogene Transcription Factor (AID 2282990); details: HepG2, Attagene cis-reporter transcription factor activity; actives raise or lower the signal
Sequence of Myc proto-oncogene protein (Homo sapiens) (P01106 whole entry, looked up, the tested form may be a part): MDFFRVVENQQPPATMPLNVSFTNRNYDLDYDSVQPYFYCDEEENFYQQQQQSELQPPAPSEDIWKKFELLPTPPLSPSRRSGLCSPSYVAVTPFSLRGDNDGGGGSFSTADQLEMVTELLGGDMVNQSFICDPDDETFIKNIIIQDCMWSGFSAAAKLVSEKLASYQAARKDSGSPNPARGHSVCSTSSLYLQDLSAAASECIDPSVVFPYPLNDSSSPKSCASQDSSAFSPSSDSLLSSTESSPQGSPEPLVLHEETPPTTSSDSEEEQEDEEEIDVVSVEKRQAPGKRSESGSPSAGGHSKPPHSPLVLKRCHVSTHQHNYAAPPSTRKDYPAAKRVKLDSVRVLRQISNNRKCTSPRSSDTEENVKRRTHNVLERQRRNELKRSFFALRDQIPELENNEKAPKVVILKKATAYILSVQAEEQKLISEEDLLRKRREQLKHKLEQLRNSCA
Summary of the method: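 Fluorescence intensity of reporter-specific cDNA fragments, separated by capillary electrophoresis, gives the signal. Transfected HepG2 cells carrying cis-promoter reporter constructs are incubated with compound for 24 h; DMSO serves as baseline.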

[11] = ATG_NF_kB_CIS: Attagene CIS-FACTORIAL HepG2 Assay for human Nuclear Factor Kappa B (NF-kB) (AID 2282991); details: HepG2 Attagene cis-factorial NF-kB reporter mRNA; actives raise or lower the signal
Summary of the method: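 Endogenous transcription factor activity in HepG2 was captured via cis-regulated reporter constructs; after 24 h dosing, reporter mRNA was reverse-transcribed, amplified, fluorescently labelled and sized by capillary electrophoresis, with activity fitted bidirectionally relative to DMSO.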

[12] = molecular target: Oxysterols receptor LXR-alpha (Homo sapiens) (UniProt Q13133); experiment: ATG_LXRa_TRANS: Attagene TRANS-FACTORIAL HepG2 Assay for human Liver X Receptor alpha (LXRa) (AID 2282980; active means hit-call score of the fitted dose curve at least 0.9, where 1 is the maximum); details: HepG2 Attagene TRANS reporter, LXRa transactivation
Summary of the method: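 HepG2 cells transiently transfected with GAL4-UAS reporter units for chimeric NR-Gal4 proteins, exposed to chemicals for 24 h. Reporter mRNA quantified by RT-PCR and capillary electrophoresis; gain of signal fitted relative to DMSO.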

[13] = ATG_M_06_TRANS: Attagene TRANS-FACTORIAL HepG2 Assay for M06 Transcription Factor (Internal Marker) (AID 2282983; active means hit-call score of the fitted dose curve at least 0.9, where 1 is the maximum;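 further: reporter transcript level by RT-PCR then capillary electrophoresis fluorescence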); details: HepG2 Attagene TRANS M06 internal marker reporter
Summary of the method: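 mRNA levels of a reporter transcript, quantified as FAM fluorescence on capillary electrophoresis, served as readout. HepG2 cells expressing exogenous GAL4-chimera reporter constructs were exposed for 24 h. Gain of signal over DMSO was evaluated.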

[14] = ATG_NRF2_ARE_CIS: Attagene CIS-FACTORIAL HepG2 Assay for human Nuclear Factor Erythroid 2 Related Factor 2 (NFR2) response to Antioxidant Response Elements (ARE) (AID 2282992); details: HepG2 Attagene ARE/NRF2 reporter, transcription factor activity; actives raise or lower the signal;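 on AC50: reporter mRNA level measured by RT-PCR and capillary electrophoresis fluorescence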
Summary of the method: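 Readout: reporter mRNA quantified by RT-PCR plus FAM-labelled primer extension, HpaI digestion and capillary electrophoresis, 24 h after dosing transfected HepG2 cells. Gain or loss of signal is fitted bidirectionally against DMSO baseline.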

[15] = molecular target: Bile acid receptor (Homo sapiens) (UniProt Q96RI1); experiment: ATG_FXR_TRANS: Attagene TRANS-FACTORIAL HepG2 Assay for Farnesoid X Receptor (FXR) (AID 2282979; active means hit-call score of the fitted dose curve at least 0.9, where 1 is the maximum;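 further: hits raise reporter mRNA above DMSO so AC50 marks FXR activation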); details: HepG2 Attagene TRANS FXR-GAL4 reporter transcription
Sequence of Bile acid receptor (Homo sapiens) (Q96RI1 whole entry, looked up, the tested form may be a part): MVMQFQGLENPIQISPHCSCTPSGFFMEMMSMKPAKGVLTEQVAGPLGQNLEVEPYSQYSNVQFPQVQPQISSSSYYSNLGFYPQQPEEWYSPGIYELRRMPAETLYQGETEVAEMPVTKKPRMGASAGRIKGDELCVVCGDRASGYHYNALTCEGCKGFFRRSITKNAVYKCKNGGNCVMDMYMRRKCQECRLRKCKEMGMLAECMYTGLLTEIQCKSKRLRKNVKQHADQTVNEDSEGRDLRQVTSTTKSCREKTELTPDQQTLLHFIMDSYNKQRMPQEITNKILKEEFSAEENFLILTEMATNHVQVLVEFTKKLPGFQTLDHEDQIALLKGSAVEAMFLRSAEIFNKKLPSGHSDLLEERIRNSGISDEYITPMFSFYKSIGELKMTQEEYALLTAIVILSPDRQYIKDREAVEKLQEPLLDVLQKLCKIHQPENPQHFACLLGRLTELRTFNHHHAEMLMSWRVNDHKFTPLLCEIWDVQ
Summary of the method: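 HepG2 cells were transiently transfected with GAL4-UAS reporters driven by chimeric NR-Gal4 proteins and dosed for 24 h. Reporter mRNA was quantified by RT-PCR, fluorescent labelling, HpaI digestion and capillary electrophoresis, with gain of signal scored versus DMSO.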

[16] = molecular target: Nuclear receptor subfamily 4 group A member 2 (Homo sapiens) (UniProt P43354); experiment: ATG_NURR1_TRANS: Attagene TRANS-FACTORIAL HepG2 Assay for human Nuclear Receptor Related Protein 1 (NURR1) (AID 2282985; active means hit-call score of the fitted dose curve at least 0.9, where 1 is the maximum); details: HepG2 Attagene TRANS reporter, mRNA readout
Sequence of Nuclear receptor subfamily 4 group A member 2 (Homo sapiens) (P43354 whole entry, looked up, the tested form may be a part): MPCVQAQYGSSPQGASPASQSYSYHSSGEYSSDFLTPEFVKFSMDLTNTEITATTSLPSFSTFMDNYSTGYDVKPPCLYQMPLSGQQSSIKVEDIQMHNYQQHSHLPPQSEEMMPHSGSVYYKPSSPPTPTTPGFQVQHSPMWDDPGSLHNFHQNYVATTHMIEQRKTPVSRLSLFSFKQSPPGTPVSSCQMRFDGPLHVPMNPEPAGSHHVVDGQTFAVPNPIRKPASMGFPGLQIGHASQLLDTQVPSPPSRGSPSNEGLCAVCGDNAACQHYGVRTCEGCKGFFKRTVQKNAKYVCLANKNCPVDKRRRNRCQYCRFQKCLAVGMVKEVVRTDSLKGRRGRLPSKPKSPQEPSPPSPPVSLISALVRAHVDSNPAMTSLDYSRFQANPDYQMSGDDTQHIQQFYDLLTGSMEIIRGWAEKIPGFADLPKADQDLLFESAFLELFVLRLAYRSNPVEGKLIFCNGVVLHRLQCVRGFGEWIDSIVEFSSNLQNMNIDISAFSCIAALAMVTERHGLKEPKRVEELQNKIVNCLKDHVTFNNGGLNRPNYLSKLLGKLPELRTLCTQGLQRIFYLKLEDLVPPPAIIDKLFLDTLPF
Summary of the method: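 Read-out: reporter mRNA induction by RT-PCR plus capillary electrophoresis with fluorescence detection, after 24 h dosing of transfected HepG2 cells. Exogenous NR-Gal4 chimera activity drives GAL4-UAS reporter; activity fitted upward versus DMSO.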

[17] = molecular target: Estrogen-related receptor gamma (Homo sapiens) (UniProt P62508); experiment: ATG_ERRg_TRANS: Attagene TRANS-FACTORIAL HepG2 Assay for human Estrogen-Related Receptor gamma (ERRg) (AID 2282977; active means hit-call score of the fitted dose curve at least 0.9, where 1 is the maximum;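 further: hits increase reporter signal over DMSO so potencies reflect activators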); details: HepG2 Attagene TRANS reporter, ERRg transactivation
Summary of the method: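 Exogenous NR-Gal4 chimera activity was assessed in HepG2 cells bearing transfected GAL4-UAS reporters. After 24 h dosing, total RNA underwent RT-PCR, fluorescent primer extension and HpaI digestion before capillary electrophoresis, with gain of signal scored against DMSO.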

| SMILES | outcome [1] | outcome [2] | outcome [3] | outcome [4] | outcome [5] | outcome [6] | outcome [7] | outcome [8] | outcome [9] | outcome [10] | outcome [11] | outcome [12] | outcome [13] | outcome [14] | outcome [15] | AC50 [16] | AC50 [14] | outcome [17] | outcome [16] |
| --- | --- | --- | --- | --- | --- | --- | --- | --- | --- | --- | --- | --- | --- | --- | --- | --- | --- | --- | --- |
| O=C(Cc1ccccc1)OCCc1ccccc1 | inactive | inactive | inactive | inactive | inactive | inactive | inactive | inactive | inactive | inactive | inactive | – | – | – | – | – | – | – | – |
| COc1nn(C(=O)NS(=O)(=O)c2ccccc2OC(F)(F)F)c(=O)n1C | inactive | inactive | inactive | – | inactive | inactive | inactive | inactive | inactive | inactive | inactive | inactive | inactive | inactive | – | – | – | – | – |
| C#CCOC(=O)/C=C(C)/C=C/CC(C)CCCC(C)C (centres undefined) | inactive | inactive | inactive | – | – | – | inactive | inactive | inactive | inactive | inactive | – | inactive | – | inactive | 16.6 µM (active) | 57.3 µM (active) | – | – |
| CCCCN(CCCCO)N=O | inactive | inactive | inactive | – | – | – | inactive | inactive | inactive | inactive | inactive | – | inactive | inactive | – | – | – | – | – |
| CC1(C)[C@H](C(=O)O[C@H](C#N)c2cccc(Oc3ccccc3)c2)[C@@H]1/C=C(\Cl)C(F)(F)F | inactive | inactive | inactive | – | inactive | – | inactive | inactive | inactive | inactive | inactive | – | inactive | inactive | – | – | – | – | – |
| C=C(C)C(=O)OCC(CC)CCCC (centres undefined) | inactive | inactive | – | – | inactive | – | – | inactive | inactive | inactive | inactive | – | inactive | inactive | – | – | – | inactive | inactive |
| CC(C)CP(=S)(S)CC(C)C | inactive | inactive | inactive | – | inactive | – | inactive | inactive | inactive | inactive | inactive | – | inactive | inactive | – | – | – | – | – |
| CCOC(=O)OC1=C(c2cc(C)ccc2C)C(=O)NC12CCC(OC)CC2 (centres undefined) | inactive | – | inactive | – | inactive | – | inactive | inactive | – | inactive | – | inactive | inactive | – | inactive | – | 69.8 µM (active) | – | – |
| O=NN1CCCCCCC1 | inactive | inactive | inactive | inactive | inactive | – | inactive | inactive | inactive | inactive | inactive | – | inactive | – | – | – | 114 µM (active) | – | – |
| Cc1cccc(N=Nc2ccc(N(C)C)cc2)c1 | inactive | – | – | – | inactive | – | – | inactive | inactive | inactive | – | – | inactive | – | – | – | 5.01 µM (active) | inactive | – |
